# According to PubChem BioAssay (NCI):
# This is part of a sample that, as a whole, favours compounds with a hit. Of some 79,000 tested, about 15% had one in any assay. A number with no mark means an inactive call. Active and inactive are the calls of the source. Cut-off read from the data, not from the text of the source: active = growth inhibition above about 70%; inactive = the rest.
# Key:
# [1] = NCI Yeast Anticancer Drug Screen. Data for the wt1 strain (AID 149);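 note: 0% = growth of vehicle-treated wt1 cultures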; details: S. cerevisiae wt1 strain (SPY 50644) growth inhibition, stronger effect = higher value
# How it was run: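 Growth inhibition read against vehicle controls after compound exposure of the wt1 yeast strain.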
# [2] = NCI Yeast Anticancer Drug Screen. Data for the rad50EPP+ strain (AID 151);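 note: 0% = growth of vehicle-treated control cultures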; details: S. cerevisiae rad50 mutant strain, stronger effect = higher value
# How it was run: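 In this screen, rad50EPP+ yeast were exposed to compounds. Growth inhibition was scored against vehicle-treated controls.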
# [3] = NCI Yeast Anticancer Drug Screen. Data for the rad50 strain (AID 155);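 note: 0% = growth of vehicle-only cultures of the same strain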; details: S. cerevisiae rad50 strain growth inhibition, stronger effect = higher value
# How it was run: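 Readout: growth inhibition relative to vehicle-treated cultures. Compound exposure was carried out in a genetically defined yeast strain deficient in DNA damage repair.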
# [4] = NCI Yeast Anticancer Drug Screen. Data for the mec2-1 strain (AID 157); details: S. cerevisiae mec2-1 strain, stronger effect = higher value
# How it was run: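 Vehicle-treated cultures served as reference for growth inhibition of compound-exposed mec2-1 yeast.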
# [5] = NCI Yeast Anticancer Drug Screen. Data for the rad14 strain (AID 159);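 note: 0% = growth of vehicle-treated control cultures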; details: S. cerevisiae rad14 strain growth inhibition, stronger effect = higher value
# How it was run: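 Growth inhibition vs vehicle controls; genetically altered yeast strain (DNA damage repair defect) treated with test compounds.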
# [6] = NCI Yeast Anticancer Drug Screen. Data for the sgs1 mgt1 strain (AID 161);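 note: 0% = growth of cultures given vehicle only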; details: S. cerevisiae sgs1 mgt1 strain, stronger effect = higher value
# How it was run: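 Read-out: growth inhibition vs vehicle controls. Cells: mutant yeast strain deficient in DNA damage repair.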
# [7] = NCI Yeast Anticancer Drug Screen. Data for the CLN2oe strain (AID 163);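 note: 0% = growth of vehicle-only control cultures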; details: S. cerevisiae CLN2oe strain, stronger effect = higher value
# How it was run: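 Inhibition relative to vehicle-treated yeast is reported. Cells: strain with genetic alteration in cell-cycle control, grown with compound.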
# [8] = NCI Yeast Anticancer Drug Screen. Data for the cln2 rad14 strain (AID 165);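 note: 0% = growth equal to vehicle treated cultures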; details: S. cerevisiae cln2 rad14 strain, stronger effect = higher value
# How it was run: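 Each compound was tested on cln2 rad14 yeast. Inhibition of growth was calculated against vehicle-exposed controls.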
# [9] = NCI Yeast Anticancer Drug Screen. Data for the bub3 strain (AID 167); details: S. cerevisiae bub3 mutant strain, stronger effect = higher value
# How it was run: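 Readout: yeast growth inhibition, expressed relative to vehicle-only wells. The test organism is a mutant strain from a panel with lesions in DNA repair or checkpoint genes.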
# [10] = NCI Yeast Anticancer Drug Screen. Data for the wt2 strain (AID 169);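 note: 0% = growth of vehicle-treated yeast cultures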; details: S. cerevisiae wt2 strain growth inhibition, stronger effect = higher value
# How it was run: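 Inhibition of yeast growth was determined after compound treatment, normalised to controls receiving only vehicle.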
# [11] = NCI Yeast Anticancer Drug Screen. Data for the mlh1 strain (AID 171);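 note: 0% = growth of vehicle-treated control cultures of the same strain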; details: S. cerevisiae mlh1 strain growth inhibition, stronger effect = higher value
# How it was run: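 Vehicle-normalised growth inhibition of a repair- or checkpoint-altered yeast strain following compound treatment.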
# [12] = NCI Yeast Anticancer Drug Screen. Data for the sgs1 strain (AID 173);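 note: 0% = growth of vehicle-only control cultures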; details: S. cerevisiae sgs1 mutant, stronger effect = higher value
# How it was run: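 Screen format: yeast with repair or checkpoint alterations, compound exposure, growth read relative to vehicle.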
# [13] = NCI Yeast Anticancer Drug Screen. Data for the mlh1 rad18 strain (AID 175); details: S. cerevisiae mlh1 rad18 strain growth inhibition, stronger effect = higher value
# How it was run: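 Vehicle-treated cultures served as the reference for growth inhibition in a yeast strain carrying DNA damage repair alterations exposed to each compound.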
# [14] = NCI Yeast Anticancer Drug Screen. Data for the rad18 strain (AID 177); details: S. cerevisiae rad18 mutant growth inhibition, stronger effect = higher value
# How it was run: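 Test articles were incubated with altered yeast defective in DNA damage repair. Results are given as inhibition of growth versus vehicle.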
# [15] = at 5.0 µM (retest, dose inferred, filed as 0.5)
# [16] = at 50.0 µM (retest, dose inferred, filed as 5.0)
smiles,measurement,setting,value
Nc1ccc2cc(Br)c3ccccc3c2c1,growth inhibition,[1]; at 1.2 µM,0%
same,growth inhibition,[1]; at 3.7 µM,1%
same,growth inhibition,[1]; at 11.0 µM,-2%
same,growth inhibition,[1]; at 33.0 µM,-2%
same,growth inhibition,[1]; at 100.0 µM,75% (active)
same,growth inhibition,[2]; at 1.2 µM,3%
same,growth inhibition,[2]; at 3.7 µM,5%
same,growth inhibition,[2]; at 11.0 µM,22%
same,growth inhibition,[2]; at 33.0 µM,39%
same,growth inhibition,[2]; at 100.0 µM,26%
same,growth inhibition,[3]; at 1.2 µM,0%
same,growth inhibition,[3]; at 3.7 µM,1%
same,growth inhibition,[3]; [15],5%
same,growth inhibition,[3]; at 11.0 µM,1%
same,growth inhibition,[3]; at 33.0 µM,16%
same,growth inhibition,[3]; [16],41%
same,growth inhibition,[3]; at 50.0 µM,86.2% (active)
same,growth inhibition,[3]; at 100.0 µM,20%
same,growth inhibition,[4]; at 1.2 µM,-3%
same,growth inhibition,[4]; at 3.7 µM,-1%
same,growth inhibition,[4]; [15],-18%
same,growth inhibition,[4]; at 11.0 µM,0%
same,growth inhibition,[4]; at 33.0 µM,3%
same,growth inhibition,[4]; [16],6%
same,growth inhibition,[4]; at 50.0 µM,73.7% (active)
same,growth inhibition,[4]; at 100.0 µM,6%
same,growth inhibition,[5]; at 1.2 µM,-1%
same,growth inhibition,[5]; at 3.7 µM,0%
same,growth inhibition,[5]; at 11.0 µM,4%
same,growth inhibition,[5]; at 33.0 µM,8%
same,growth inhibition,[5]; at 100.0 µM,21%
same,growth inhibition,[6]; [15],13%
same,growth inhibition,[6]; [16],50%
same,growth inhibition,[6]; at 50.0 µM,88.5% (active)
same,growth inhibition,[7]; at 1.2 µM,-2%
same,growth inhibition,[7]; at 3.7 µM,-19%
same,growth inhibition,[7]; at 11.0 µM,-1%
same,growth inhibition,[7]; at 33.0 µM,-4%
same,growth inhibition,[7]; at 100.0 µM,-16%
same,growth inhibition,[8]; [15],15%
same,growth inhibition,[8]; [16],18%
same,growth inhibition,[8]; at 50.0 µM,40.1%
same,growth inhibition,[9]; at 1.2 µM,0%
same,growth inhibition,[9]; at 3.7 µM,2%
same,growth inhibition,[9]; [15],10%
same,growth inhibition,[9]; at 11.0 µM,2%
same,growth inhibition,[9]; at 33.0 µM,-1%
same,growth inhibition,[9]; [16],31%
same,growth inhibition,[9]; at 50.0 µM,71.5% (active)
same,growth inhibition,[9]; at 100.0 µM,-6%
same,growth inhibition,[10]; at 1.2 µM,-1%
same,growth inhibition,[10]; at 3.7 µM,0%
same,growth inhibition,[10]; at 11.0 µM,-3%
same,growth inhibition,[10]; at 33.0 µM,2%
same,growth inhibition,[10]; at 100.0 µM,80% (active)
same,growth inhibition,[11]; at 1.2 µM,-1%
same,growth inhibition,[11]; at 3.7 µM,-1%
same,growth inhibition,[11]; at 11.0 µM,-1%
same,growth inhibition,[11]; at 33.0 µM,1%
same,growth inhibition,[11]; at 100.0 µM,2%
same,growth inhibition,[12]; at 1.2 µM,-2%
same,growth inhibition,[12]; at 3.7 µM,-2%
same,growth inhibition,[12]; at 11.0 µM,-1%
same,growth inhibition,[12]; at 33.0 µM,4%
same,growth inhibition,[12]; at 100.0 µM,9%
same,growth inhibition,[13]; [15],28%
same,growth inhibition,[13]; [16],65%
same,growth inhibition,[13]; at 50.0 µM,90.3% (active)
same,growth inhibition,[14]; at 1.2 µM,-3%
same,growth inhibition,[14]; at 3.7 µM,-2%
same,growth inhibition,[14]; at 11.0 µM,-4%
same,growth inhibition,[14]; at 33.0 µM,-1%
same,growth inhibition,[14]; at 100.0 µM,-5%
